# Shown are actives, neighbours in structure and some others; about 0.52% of the full set was active somewhere.
# USP2a block: blocks human ubiquitin-specific protease USP2a. USP2 core, Ub-CHOP2 coupled fluorogenic reporter, 485/531. 0.01% of 330,000 active. Potency, µM (highest dose often 38.3 µM), inactives show at the highest dose activity change, negative = inhibition, usual class: inhibitors;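 also: plate controls were DMSO wells for no effect and full inhibition by NEM control for full effect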
# Target sequence (O75604 whole entry, looked up): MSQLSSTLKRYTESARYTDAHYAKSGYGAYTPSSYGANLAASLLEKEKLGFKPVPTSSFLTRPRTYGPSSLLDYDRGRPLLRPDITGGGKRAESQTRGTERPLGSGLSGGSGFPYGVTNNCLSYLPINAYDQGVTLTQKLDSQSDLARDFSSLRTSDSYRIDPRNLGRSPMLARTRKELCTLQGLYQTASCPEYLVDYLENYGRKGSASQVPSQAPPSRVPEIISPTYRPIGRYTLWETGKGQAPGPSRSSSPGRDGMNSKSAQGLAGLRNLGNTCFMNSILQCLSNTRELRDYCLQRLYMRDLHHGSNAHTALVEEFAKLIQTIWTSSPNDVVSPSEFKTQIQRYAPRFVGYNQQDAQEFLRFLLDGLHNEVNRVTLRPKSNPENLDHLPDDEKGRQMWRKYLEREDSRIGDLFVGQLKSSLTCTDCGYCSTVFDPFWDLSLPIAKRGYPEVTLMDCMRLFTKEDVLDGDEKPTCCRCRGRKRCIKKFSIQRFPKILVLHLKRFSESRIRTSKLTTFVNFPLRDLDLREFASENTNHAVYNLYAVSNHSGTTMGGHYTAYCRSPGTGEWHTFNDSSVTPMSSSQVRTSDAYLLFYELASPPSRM
#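 Deubiquitinase activity read as fluorescence (485/531 nm) after Ub-CHOP2 cleavage activates the enterokinase reporter on its substrate; USP2 core 10nM, Ub-CHOP2 and substrate 25nM each, 30min compound preincubation then 60min RT; data normalized to NEM, curves fitted.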
# GLS inh: inhibitors of human glutaminase (GLS); O94925; GLS enzymatic activity, qHTS titration; Potency, µM (top dose mostly 45.5 µM), for the others: at the top dose activity change, negative = inhibition, most hits filed as inhibitors; 0.21% of 410,000 active; AID 624170
#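 hKGA; 45 mM KH2PO4 pH 8.2 + 0.02% Tween-20; cpd via pin tool; 1 mM Gln soln; GluOx/HRP/Amplex Red; RT 30 min; fluor. t0 & final.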
# Tb PFK inh: inhibitors of T. brucei phosphofructokinase | T. brucei PFK, ADP-Glo luminescence | Potency, µM (top dose mostly 57.5 µM), for the others: at the top dose activity, negative = inhibition, actives largely listed as inhibitors | 0.17% of 330,000 active;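 also: 0% = uninhibited 1x PFK enzyme wells and -100% = no-enzyme wells; nearly all actives have a fitted effect of over 60% in size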
#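 PFK 1.25 nM, F6P 0.5 mM, ATP 0.1 mM, 0.1 M TEA pH 8.0, 5 mM MgCl2, 0.01% Tween20, 0.1% BSA; 45 min RT. ADP-Glo readout. qHTS titration up to 57 uM; curves fitted, compounds curve-classed.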
# GCN5L2 inh: GCN5L2 (KAT2A) acetyltransferase inhibition; Q92830; Potency, µM (series often up to 58.9 µM), for the others: at the highest dose activity change, negative = inhibition, usual class: inhibitors; 0.21% of 390,000 active; GCN5L2 HAT assay, ThioGlo1 CoA-SH fluorescence
#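 Preincubate 20nM GCN5L2 with compound 15 min, RT → add 50uM ThioGlo1 + 75uM H3(1-25) + 70uM acetyl-CoA → read fluorescence 0 and 20 min. Primary qHTS; fluorescent artifacts likely.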
# Tb PGK inh: blocks T. brucei phosphoglycerate kinase. Potency, µM (doses to about 57.5 µM), for the others: top-dose activity change, negative = inhibition, most hits filed as inhibitors. P07378. 0.043% of 380,000 active. PGK/GAPDH coupled, Kinase-Glo luminescence, 60 min. AID 602233; also: nearly all actives have a fitted effect of over 60% in size
#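 Luminescent ATP detection (Kinase-Glo Plus) follows a 60-minute room-temperature incubation, with wells lacking PGK as controls. Buffer: 100 mM TEA (pH 7.6), 5 mM MgCl2, 0.01% Tween-20. Coupling enzyme GAPDH (100 nM final) supplies unstable 1,3-BPG in-well.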
# An asterisk follows results filed as active; i = inactive; ? = inconclusive; . = no result given; ! = not active in a repeat; [ ] = another dose, or the depositor's remark. Calls follow the shape of the dose curve; as a rule, active = well fitted curve in the direction sought with a large enough effect; inconclusive = small, poorly fitted or top-dose-only effect, or another doubt; inactive = no such curve, though single readings can be large; an effect the other way counts as inactive or inconclusive. Unless noted, % is scaled to controls: 0 for no effect and ±100 for the full control effect; potency is read from the fitted curve at half-maximal effect.
SMILES,USP2a block,GLS inh,Tb PFK inh,GCN5L2 inh,Tb PGK inh
COc1ccc(OC)c2c(=S)c3ccccc3[nH]c12,.,.,.,14µM*,.
COc1cc(NC(=O)c2cc(-c3cccc(OC)c3)n[nH]2)cc(OC)c1,.,-6%,.,-7%,-7%
O=C(CCCCCn1c(=O)[nH]c2ccccc2c1=O)NCc1ccccc1,.,8.9µM*,.,-6%,i
O=C(O)c1cc(O)c2c(c1)C(=O)c1cc(O)cc(O)c1C2=O,3%,18µM*,29%,-18%,?
O=C1ON=C(c2ccccc2)/C1=C/c1ccc(-c2ccccc2[N+](=O)[O-])o1,-1%,-7%,0%,20µM*,i
Cc1c(C)c2ccc(OCC(=O)NC(Cc3c[nH]c4ccc(O)cc34)C(=O)O)c(C)c2oc1=O (stereo not drawn),3%,11µM*,2%,-2%,-3%
CCOc1cc(C=NN2CCCCCC2)ccc1O,.,11µM*,.,.,-2%
CCOC(=O)c1cc(-c2ccccc2)n(CC(=O)NCc2ccccc2OC)c1C,.,-3%,.,-4%,10%
COc1cc2c(cc1/C=C/C(=O)O)OC(C)C2 (stereo not drawn),1%,0%,-1%,?,-10%
O=C(Cn1cnc2sc(-c3ccccc3)cc2c1=O)NCc1ccccc1,-4%,3%,-3%,-30%,i
O=C(/C=C/c1ccc(O)c(O)c1)O[C@H](Cc1ccc(O)c(O)c1)C(=O)O,?,.,17µM*,-16%,.
CCN(CC)C(=S)SCC(=O)Nc1ccc(F)cc1,5%,10%,4%[0.46 µM],3.5µM*,i
Cc1ccsc1/C=N/Nc1nc(=O)[nH]nc1C,-3%,1%,-30%,-17%,28µM*
COc1ccc(Cl)cc1NC(=O)c1cc2c(=O)n3ccccc3nc2s1,.,-17%,.,35µM*,.
NNc1ccc([N+](=O)[O-])c2[nH][nH]c(=O)c12,.,7.9µM*,.,.,?
Cn1nc(-c2ccccc2)nc1-c1ccccc1,1%,5%,-25%,-5%,-9%
Cc1noc(C)c1S(=O)(=O)NCCc1csc2nc(-c3ccc(Cl)cc3)nn12,.,-3%,.,-2%,3%
Cc1ccc(S(=O)(=O)Nc2ccccc2C=Nc2cccc(C)c2C)cc1,2%,54%,0%,-25%,-1%
Cc1ccc(-c2n[nH]c3c2C(c2ccccc2Cl)N(c2ccc(C(=O)O)cc2)C3=O)cc1 (stereo not drawn),.,7.1µM*,.,-27%,-18%
Cc1cc(Cl)ccc1N1C(=O)CC(NNC(=O)c2cccnc2)C1=O (stereo not drawn),3%,7.1µM*,0%,-5%,2%
CC(C)(C)C(=O)CSc1nc2ccsc2c(=O)n1Cc1ccccc1Cl,.,2%,.,-13%,2%
Cc1nnc(N2CCN(C(=O)Nc3cc(F)ccc3F)CC2)c2nn(-c3ccc(Cl)cc3)c(C)c12,.,-19%,.,-9%,.
O=c1nc2ccccc2c(NS(=O)(=O)c2ccc(Cl)cc2)n1-c1ccccc1,-1%,2%,0%,3.2µM*,-2%
O=S(=O)(O)c1ccc(O)c2cc(Nc3ccccc3)ccc12,.,2.2µM*,.,.,5µM*
Cc1ccccc1NS(=O)(=O)c1cccc(C(=O)Nc2cccc(C(=O)O)c2)c1,1%,1%,0%,-7%,0%
SMILES,USP2a block,GLS inh,Tb PFK inh,GCN5L2 inh,Tb PGK inh
OCC1(O)OC[C@@H](O)[C@H](O)[C@@H]1O (stereo partly drawn),.,-6%,.,.,.
CCCCCCCCCCCCCCCC(=O)OCC(O)C1OC(=O)C(O)=C1O (stereo not drawn),.,5%,.,8.9µM*,.
N#CCCn1c(=O)c(-c2cccs2)nc2cnc(Nc3ccccc3)nc21,.,.,.,-2%,.
Nc1c(N)c2ccccc2oc1=O,1%,10%,-30%,-11%,-3%
Cc1nc2cnc(N3CCNCC3)nc2n(CCC#N)c1=O,.,.,.,28µM*,.
CC(C)(C)C(=O)OCc1cc(=O)n2nc(C3CC3)sc2n1,.,-14%,.,19%,i
CCCCCCCCCCCCCCCCCC(=O)OCCO,.,21%,.,.,.
Oc1c(Br)cc(Br)c(/C=N/n2c(-c3ccccc3)n[nH]c2=S)c1Br,2%,24%,-20%,28µM*,-22%
Oc1ccc(/C=N/n2c(-c3ccccc3)n[nH]c2=S)cc1,2%,16µM*,-4%,-13%,-3%
COc1ccc(C2c3c(oc4ccccc4c3=O)C(=O)N2CCN2CCOCC2)cc1OC (stereo not drawn),.,-1%,.,.,-11%
O=S(=O)(Nc1ccc(O)cc1)c1cccc2cccnc12,4%,-17%,7%,-5%,-6%
CC(O)CNc1nc2c(c(=O)n(Cc3ccc(Br)cc3)c(=O)n2C)n1C (stereo not drawn),0%,20µM*,-4%,-1%,i
[2H]c1c([2H])c([2H])c2c([nH]c(=S)n2C2CCN(CCCC(=O)c3ccc(F)cc3)CC2)c1[2H],.,8%,.,.,.
Cc1cccc(CCNC(=O)c2cnc3c(C)cccn3c2=O)c1,.,-2%,.,0%,10%
Nc1ccc(-c2ncc(-c3ccccc3)o2)cc1,-2%,-10%,1%,-8%,-1%
COc1cc(C(C[N+](=O)[O-])c2c(C)cc3ccccn23)ccc1O (stereo not drawn),-2%,7.9µM*,1%,-1%,10%
O=c1oc2ccccc2c2oc3cc(O)c(O)cc3c12,-14%,2.8µM*,0%,-18%,-8%
O=C(Nc1cc(Cl)ccc1Cl)c1cc(S(=O)(=O)N2CCCc3ccccc32)ccc1F,.,0%,.,1%,-4%
Nc1ccc2c(O)cc(S(=O)(=O)O)cc2c1,.,4µM*,.,.,?
OCC1OC([S-])[C@H](O)C(O)C1O.[Au+] (stereo partly drawn),.,11µM*,.,11µM*,.
CCCCCCCCCCCCCCCC(=O)C1=C(O)C(CO)OC1=O (stereo not drawn),.,.,.,11µM*,.
CCCC1(C)C(C#N)(C#N)C1(C#N)C#N,.,.,.,-17%,.
